What all share (assay): NCI-60 one-dose screen, 48 h (100 = growth as untreated, 0 = no growth, -100 = all killed)
One test concerns NCI-H23 lung. The settings on record: 10 µM unless noted.
The test system of the next test is NCI-H226 lung. To be noted: 10 µM unless noted.
A further test deals with NCI-H322M lung. To be noted: 10 µM unless noted.
A further test deals with HOP-92 NSCLC. To be noted: 10 µM.
The subject of the next test is NCI-H522 lung. To be noted: 10 µM.
In another test the test system is A549/ATCC NSCLC. The settings on record: 10 µM unless noted.
In a further test the test system is 786-0 renal. The settings on record: 10 µM unless noted.
A further test concerns COLO 205 colon. To be noted: 10 µM unless noted.
The subject of the next test is DU-145 prostate. The settings on record: 10 µM unless noted.
The next test deals with K-562 leukemia. The settings on record: 10 µM unless noted.
Another test relates to MALME-3M melanoma. The settings on record: 10 µM unless noted.
The test system of a further test is MDA-MB-231 breast. The settings on record: 10 µM unless noted.
The next test concerns RXF 393 renal. The settings on record: 10 µM unless noted.
A further test relates to SF-268 CNS. To be noted: 10 µM unless noted.
The next test relates to SF-295 CNS. The settings on record: 10 µM unless noted.
A further test concerns SF-539 CNS. The settings on record: 10 µM unless noted.
Another test concerns UACC-257 melanoma. To be noted: 10 µM unless noted.
In another test the test system is NCI-H460 lung. The settings on record: 10 µM unless noted.
A further test deals with M14 melanoma. The settings on record: 10 µM unless noted.

The structures appear in SMILES notation. Compounds without any hit were thinned out: in the full panel of roughly 83,000, 20% have a hit.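 Values shown are percent growth following 48 h exposure of cells in 96-well plates to a single concentration of compound; below 10 was considered active.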 Values without a mark were called inactive. The source made the active and inactive calls.

For the compound `COCC(=O)NNc1[nH]c(-c2ccc(OC)cc2)cc1C#N`, the growth is 100% in the test on NCI-H23 lung; 106% in the test on NCI-H226 lung; 33.4% in the test with NCI-H322M lung; 95.4% in the test on HOP-92 NSCLC; 104% in the test on NCI-H522 lung; 112% in the test with A549/ATCC NSCLC. The growth with 786-0 renal is 95.3%; in the test with COLO 205 colon, 115%; in the test on DU-145 prostate, 111%; in the test on K-562 leukemia, 96.9%; in the test with MALME-3M melanoma, 112%; in the test with MDA-MB-231 breast it was 102%. Moreover, the growth with RXF 393 renal is 114%; in the test on SF-268 CNS, 119%; in the test with SF-295 CNS, 96%; in the test with SF-539 CNS it was 96.2%; in the test on UACC-257 melanoma it was 109%.
Take `Nc1nc2c(c3cnccc13)C(c1ccc(Cl)c(Cl)c1)Cc1cnccc1-2` (stereo not drawn): the growth with NCI-H23 lung was -37.6% (active); in the test on NCI-H226 lung it was -26% (active); with NCI-H322M lung it was -26.6% (active); in the test with NCI-H460 lung it was -29.6% (active); in the test on NCI-H522 lung, -16.4% (active); in the test on A549/ATCC NSCLC it was -24.7% (active). The growth in the test on 786-0 renal is -65.8% (active); in the test on DU-145 prostate, -5.69% (active); in the test on K-562 leukemia it was 4.04% (active); in the test with MALME-3M melanoma, -67% (active); in the test on MDA-MB-231 breast, -35% (active); in the test with RXF 393 renal, -74.2% (active). For the same compound, the growth in the test with SF-268 CNS is -10.9% (active); with SF-295 CNS, -29.9% (active); in the test on SF-539 CNS, -45.1% (active); in the test on UACC-257 melanoma, -12.8% (active); in the test with M14 melanoma, -44.2% (active).
With `CCCCCCCCCC(C)NC(=O)CCl` (stereo not drawn), the growth with NCI-H23 lung is 90%; with NCI-H226 lung, 96.5%; in the test with NCI-H322M lung, 96.6%; with NCI-H460 lung it was 107%; in the test on 786-0 renal, 93.1%; with COLO 205 colon it was 113%. Also, the growth is 102% with DU-145 prostate; 97.3% with K-562 leukemia; 93.8% in the test on MALME-3M melanoma; 93% in the test with MDA-MB-231 breast; 101% in the test on RXF 393 renal; 95.1% in the test with SF-268 CNS. Further, the growth is 99.8% in the test on SF-295 CNS, 99.9% with SF-539 CNS and 107% with M14 melanoma.
With `O=c1[nH]c(=S)[nH]c(O)c1/C=C1\C=Nc2ccccc21`, the growth is 82.5% in the test with NCI-H23 lung; 90.5% in the test on NCI-H226 lung; 110% in the test on NCI-H322M lung; 79.5% with NCI-H460 lung; 91.5% with NCI-H522 lung; 107% with 786-0 renal. For the same compound, the growth in the test with COLO 205 colon was 78.8%; in the test with DU-145 prostate, 108%; in the test with K-562 leukemia it was 99.4%; in the test on MALME-3M melanoma, 99.5%; in the test on MDA-MB-231 breast it was 64.5%; in the test with SF-268 CNS, 70%. The growth is 43% with SF-295 CNS, 94.2% in the test on SF-539 CNS, 80.5% in the test with UACC-257 melanoma and 92.3% in the test on M14 melanoma.
In the case of `NCCCOc1cc2ccccc2cc1C(=O)Nc1ccc(Cl)cc1OC(=O)c1cc2ccccc2cc1OCCCN`, the growth with NCI-H23 lung was -72.2% (active); in the test with NCI-H226 lung, -57.6% (active); in the test with NCI-H322M lung, -69.3% (active); with NCI-H460 lung, -89.7% (active); with A549/ATCC NSCLC it was -94.3% (active); in the test with 786-0 renal, -86.2% (active). For the same compound, the growth in the test on COLO 205 colon was -90.8% (active); with DU-145 prostate it was -97% (active); in the test with K-562 leukemia, -37.5% (active); with MALME-3M melanoma it was -70.7% (active); in the test with RXF 393 renal it was -86.4% (active); in the test with SF-268 CNS, -80.5% (active). Also, the growth with SF-295 CNS was -76.2% (active); in the test on SF-539 CNS, -89.6% (active); with M14 melanoma, -86.7% (active).
Regarding `Nc1cc(N)c2nc(NCCc3ccc(Cl)c(Cl)c3)cnc2c1`, the growth with NCI-H23 lung was 63.8%; in the test with NCI-H226 lung it was 61.4%; with NCI-H322M lung, -3.74% (active); with NCI-H460 lung it was 71.9%; in the test on NCI-H522 lung, 17.3%; in the test with A549/ATCC NSCLC, 71.1%. The growth with 786-0 renal was 37.5%; in the test with COLO 205 colon, 5.65% (active); in the test on DU-145 prostate, 101%; in the test on K-562 leukemia, -23.1% (active); with MDA-MB-231 breast it was -23.5% (active); with RXF 393 renal, 51.1%. Also, the growth was 30.8% in the test with SF-268 CNS, 89.4% with SF-295 CNS, 89.6% in the test with SF-539 CNS and 90.4% in the test on UACC-257 melanoma.
Regarding `CCOc1ccc(Br)cc1/C=C(\C#N)c1ccc([N+](=O)[O-])cc1`, the growth in the test with NCI-H23 lung is 87.6%; in the test with NCI-H226 lung it was 81.2%; with NCI-H322M lung it was 77.4%; in the test with NCI-H460 lung, 82.2%; in the test on 786-0 renal, 86.3%; in the test with COLO 205 colon it was 97.2%. The growth in the test with DU-145 prostate was 80.4%; with K-562 leukemia it was 80.6%; in the test on MALME-3M melanoma, 62.2%; with MDA-MB-231 breast, 61.2%; in the test with RXF 393 renal it was 66.7%; in the test with SF-268 CNS, 60.9%. Also, the growth in the test on SF-295 CNS was 76.5%; with SF-539 CNS, 81.1%; in the test with M14 melanoma it was 101%.
With `Cn1c2ccccc2c2ccccc21`, the growth was 99% in the test on NCI-H23 lung; 103% in the test with NCI-H226 lung; 94.9% with NCI-H322M lung; 110% in the test with NCI-H460 lung; 108% with A549/ATCC NSCLC; 105% with 786-0 renal. The growth was 104% with COLO 205 colon; 106% with DU-145 prostate; 89.3% in the test with K-562 leukemia; 101% with MALME-3M melanoma; 108% in the test with MDA-MB-231 breast; 111% in the test on RXF 393 renal. For the same compound, the growth in the test with SF-268 CNS is 103%; with SF-539 CNS it was 108%; in the test on UACC-257 melanoma it was 94.8%; in the test on M14 melanoma, 99.3%.
For the compound `O=C(c1ccccc1)c1ccccc1-c1ccccc1`, the growth in the test on NCI-H23 lung is 46.2%; in the test on NCI-H226 lung it was 71.8%; in the test with NCI-H322M lung, 65.6%; in the test with NCI-H460 lung, 15.1%; in the test on A549/ATCC NSCLC it was 38.3%; with 786-0 renal it was 37.8%. Also, the growth in the test with COLO 205 colon is 22.6%; in the test with DU-145 prostate, 51.1%; with K-562 leukemia, 14.5%; in the test with MALME-3M melanoma, 49.4%; in the test on MDA-MB-231 breast it was 42.1%; in the test on SF-268 CNS, 45.4%. The growth in the test on SF-295 CNS is 17.1%; in the test on SF-539 CNS, 20.4%; with UACC-257 melanoma it was 55.4%; in the test on M14 melanoma, 0.878% (active).

The values above are taken from PubChem BioAssay (NCI).
